About 7,900 targets were measured; listed, in parts, are those with a hit and a random draw of the rest. About 0.6% of all pairs of compound and target were hits. A number with no mark means an inactive call.

Compound in the assay: c1cn2cc(-c3ccc4cn[nH]c4c3)nc(Nc3ccc(N4CCOCC4)cc3)c2n1 [entospletinib]
Put plainly: log2 fold change, soluble protein after heating vs DMSO (PISA); higher = thermal stabilisation; K562 cells, 10 uM, 30 min; active = over 0.2 and 3.5 SD of the protein, either way, in both replicates (recomputed). The essentials: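 Soluble protein was quantified by TMTpro 16plex LC-MS/MS after channel sums were equalised. It was obtained as the supernatant after 21,000xg for 90 min from pooled aliquots of K562 cells (2×10^6 cells/mL, 10 μM compound, 30 min) heated for 3 min across 48°C-58°C and extracted in PBS with 0.5% NP-40 at 4°C. Thermal stability values are relative to control samples and come from duplicates. They are given as log2 fold changes.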

UniProt Q13362, sequence (Q13362 whole entry, looked up): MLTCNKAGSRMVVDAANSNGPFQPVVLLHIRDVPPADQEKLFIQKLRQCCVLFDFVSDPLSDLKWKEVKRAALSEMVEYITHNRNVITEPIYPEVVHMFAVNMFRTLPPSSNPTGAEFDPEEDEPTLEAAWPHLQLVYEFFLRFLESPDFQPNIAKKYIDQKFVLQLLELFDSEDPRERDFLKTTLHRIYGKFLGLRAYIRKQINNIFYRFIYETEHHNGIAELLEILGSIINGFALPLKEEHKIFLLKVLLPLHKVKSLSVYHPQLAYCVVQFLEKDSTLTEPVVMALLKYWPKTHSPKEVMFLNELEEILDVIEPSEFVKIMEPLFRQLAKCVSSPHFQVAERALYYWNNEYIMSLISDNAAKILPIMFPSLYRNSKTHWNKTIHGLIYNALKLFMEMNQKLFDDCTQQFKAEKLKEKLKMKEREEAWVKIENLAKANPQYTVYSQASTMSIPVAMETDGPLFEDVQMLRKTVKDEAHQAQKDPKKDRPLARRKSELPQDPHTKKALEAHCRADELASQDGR
UniProt O00231, sequence (O00231 whole entry, looked up): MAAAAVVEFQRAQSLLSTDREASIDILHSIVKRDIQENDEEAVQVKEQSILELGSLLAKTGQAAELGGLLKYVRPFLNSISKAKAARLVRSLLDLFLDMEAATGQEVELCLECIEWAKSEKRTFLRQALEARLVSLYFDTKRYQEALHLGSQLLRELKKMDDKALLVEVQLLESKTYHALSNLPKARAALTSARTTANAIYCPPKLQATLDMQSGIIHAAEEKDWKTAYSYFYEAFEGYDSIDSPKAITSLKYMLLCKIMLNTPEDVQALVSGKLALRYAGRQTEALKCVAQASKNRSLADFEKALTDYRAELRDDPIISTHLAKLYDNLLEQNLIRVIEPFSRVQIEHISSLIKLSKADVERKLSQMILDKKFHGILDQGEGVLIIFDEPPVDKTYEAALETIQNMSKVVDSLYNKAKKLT
UniProt Q02156, sequence (Q02156 whole entry, looked up): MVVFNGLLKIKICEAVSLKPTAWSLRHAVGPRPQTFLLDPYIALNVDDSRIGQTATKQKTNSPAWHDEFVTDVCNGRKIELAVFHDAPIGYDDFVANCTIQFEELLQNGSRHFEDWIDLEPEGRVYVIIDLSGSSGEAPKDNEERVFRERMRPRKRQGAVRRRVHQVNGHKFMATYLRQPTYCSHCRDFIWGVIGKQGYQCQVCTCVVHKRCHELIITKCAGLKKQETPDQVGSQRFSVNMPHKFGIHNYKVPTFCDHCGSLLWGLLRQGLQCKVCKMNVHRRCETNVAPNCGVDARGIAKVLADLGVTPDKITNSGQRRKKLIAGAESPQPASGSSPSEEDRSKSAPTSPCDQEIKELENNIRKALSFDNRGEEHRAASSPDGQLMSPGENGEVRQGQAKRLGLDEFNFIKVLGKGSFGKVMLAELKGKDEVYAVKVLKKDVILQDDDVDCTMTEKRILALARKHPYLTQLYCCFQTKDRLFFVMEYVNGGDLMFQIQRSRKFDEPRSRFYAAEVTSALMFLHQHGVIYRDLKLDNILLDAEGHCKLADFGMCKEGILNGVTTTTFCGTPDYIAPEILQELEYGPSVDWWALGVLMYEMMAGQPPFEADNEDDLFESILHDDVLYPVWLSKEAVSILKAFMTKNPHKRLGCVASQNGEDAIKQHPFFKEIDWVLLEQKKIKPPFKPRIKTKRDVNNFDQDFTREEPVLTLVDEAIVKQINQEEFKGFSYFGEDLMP
UniProt Q5JVF3, sequence (Q5JVF3 whole entry, looked up): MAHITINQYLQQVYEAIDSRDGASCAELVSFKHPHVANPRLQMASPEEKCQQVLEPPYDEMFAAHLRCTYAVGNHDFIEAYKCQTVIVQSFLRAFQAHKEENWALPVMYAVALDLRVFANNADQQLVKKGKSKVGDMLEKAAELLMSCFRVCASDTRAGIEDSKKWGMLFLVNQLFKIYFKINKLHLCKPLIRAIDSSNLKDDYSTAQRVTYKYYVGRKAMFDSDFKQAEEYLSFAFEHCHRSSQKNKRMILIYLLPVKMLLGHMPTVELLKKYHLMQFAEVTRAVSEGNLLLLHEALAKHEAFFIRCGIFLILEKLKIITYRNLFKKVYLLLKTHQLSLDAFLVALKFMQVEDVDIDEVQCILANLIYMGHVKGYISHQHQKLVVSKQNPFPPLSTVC
UniProt Q8IWE5, sequence (Q8IWE5 whole entry, looked up): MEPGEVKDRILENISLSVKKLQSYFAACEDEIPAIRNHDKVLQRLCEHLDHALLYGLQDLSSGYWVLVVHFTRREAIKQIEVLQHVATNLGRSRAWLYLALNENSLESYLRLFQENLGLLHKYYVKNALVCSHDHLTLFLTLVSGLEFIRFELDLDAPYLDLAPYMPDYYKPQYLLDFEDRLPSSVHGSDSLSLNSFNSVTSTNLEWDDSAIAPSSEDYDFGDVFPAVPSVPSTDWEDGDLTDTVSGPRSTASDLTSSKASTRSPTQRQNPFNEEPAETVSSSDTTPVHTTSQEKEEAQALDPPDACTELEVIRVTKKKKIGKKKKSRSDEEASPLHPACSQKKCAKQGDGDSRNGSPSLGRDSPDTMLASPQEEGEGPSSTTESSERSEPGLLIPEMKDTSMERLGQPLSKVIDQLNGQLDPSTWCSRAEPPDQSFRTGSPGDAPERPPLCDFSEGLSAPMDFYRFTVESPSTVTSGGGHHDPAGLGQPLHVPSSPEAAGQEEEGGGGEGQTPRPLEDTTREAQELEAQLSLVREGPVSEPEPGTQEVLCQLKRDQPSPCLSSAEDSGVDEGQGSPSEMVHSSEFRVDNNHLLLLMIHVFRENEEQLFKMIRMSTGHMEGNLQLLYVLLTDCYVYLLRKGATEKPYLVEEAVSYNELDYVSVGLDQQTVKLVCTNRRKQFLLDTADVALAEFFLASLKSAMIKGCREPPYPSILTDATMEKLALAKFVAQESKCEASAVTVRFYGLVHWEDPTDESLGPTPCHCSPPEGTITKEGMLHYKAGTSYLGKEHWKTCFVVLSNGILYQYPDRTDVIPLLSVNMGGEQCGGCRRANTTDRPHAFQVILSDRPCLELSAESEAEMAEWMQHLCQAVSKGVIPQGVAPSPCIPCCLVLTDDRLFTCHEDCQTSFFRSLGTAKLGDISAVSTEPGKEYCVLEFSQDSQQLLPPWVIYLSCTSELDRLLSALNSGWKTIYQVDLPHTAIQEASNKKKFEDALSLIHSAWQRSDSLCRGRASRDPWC
UniProt O43242, sequence (O43242 whole entry, looked up): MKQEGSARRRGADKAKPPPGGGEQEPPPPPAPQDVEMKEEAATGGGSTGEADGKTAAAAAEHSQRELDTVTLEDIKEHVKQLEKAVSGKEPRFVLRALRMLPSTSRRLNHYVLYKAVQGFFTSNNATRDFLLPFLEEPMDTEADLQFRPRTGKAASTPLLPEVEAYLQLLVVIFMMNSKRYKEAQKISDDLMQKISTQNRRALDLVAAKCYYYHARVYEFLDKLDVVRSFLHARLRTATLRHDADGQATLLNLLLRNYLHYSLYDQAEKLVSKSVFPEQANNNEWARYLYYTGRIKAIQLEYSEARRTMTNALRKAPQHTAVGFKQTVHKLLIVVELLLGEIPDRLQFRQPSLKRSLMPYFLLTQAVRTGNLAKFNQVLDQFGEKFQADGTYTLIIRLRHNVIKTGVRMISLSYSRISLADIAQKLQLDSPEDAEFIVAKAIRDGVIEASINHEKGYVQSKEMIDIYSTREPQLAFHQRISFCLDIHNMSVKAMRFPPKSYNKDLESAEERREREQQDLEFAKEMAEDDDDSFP
UniProt P62191, sequence (P62191 whole entry, looked up): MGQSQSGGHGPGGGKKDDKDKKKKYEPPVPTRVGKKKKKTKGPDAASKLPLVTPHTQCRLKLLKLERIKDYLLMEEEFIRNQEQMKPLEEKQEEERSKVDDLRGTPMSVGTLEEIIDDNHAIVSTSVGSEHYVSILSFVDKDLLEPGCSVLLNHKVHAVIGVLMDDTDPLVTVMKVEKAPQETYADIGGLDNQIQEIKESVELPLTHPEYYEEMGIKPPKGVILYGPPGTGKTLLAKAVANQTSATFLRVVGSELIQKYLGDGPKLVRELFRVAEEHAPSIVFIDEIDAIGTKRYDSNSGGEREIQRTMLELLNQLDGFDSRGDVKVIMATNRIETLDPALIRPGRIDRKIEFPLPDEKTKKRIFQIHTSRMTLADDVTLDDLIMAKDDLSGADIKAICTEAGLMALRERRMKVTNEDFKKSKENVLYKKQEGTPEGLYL
UniProt Q8TAP8, sequence (Q8TAP8 whole entry, looked up): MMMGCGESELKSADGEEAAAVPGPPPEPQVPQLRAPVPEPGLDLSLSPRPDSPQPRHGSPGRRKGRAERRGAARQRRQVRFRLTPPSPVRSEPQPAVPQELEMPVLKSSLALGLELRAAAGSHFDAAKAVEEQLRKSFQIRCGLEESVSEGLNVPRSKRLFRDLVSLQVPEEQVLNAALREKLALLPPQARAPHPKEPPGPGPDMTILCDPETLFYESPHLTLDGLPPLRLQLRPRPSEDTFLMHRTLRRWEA
UniProt O15305, sequence (O15305 whole entry, looked up): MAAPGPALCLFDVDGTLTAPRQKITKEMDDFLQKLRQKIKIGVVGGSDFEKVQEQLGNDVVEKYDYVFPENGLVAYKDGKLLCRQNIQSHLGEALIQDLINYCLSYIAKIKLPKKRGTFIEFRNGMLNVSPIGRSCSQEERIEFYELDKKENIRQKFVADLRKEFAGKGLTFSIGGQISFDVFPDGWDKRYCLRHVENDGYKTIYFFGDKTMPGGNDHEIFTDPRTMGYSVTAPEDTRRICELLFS
UniProt Q8N8N7, sequence (Q8N8N7 whole entry, looked up): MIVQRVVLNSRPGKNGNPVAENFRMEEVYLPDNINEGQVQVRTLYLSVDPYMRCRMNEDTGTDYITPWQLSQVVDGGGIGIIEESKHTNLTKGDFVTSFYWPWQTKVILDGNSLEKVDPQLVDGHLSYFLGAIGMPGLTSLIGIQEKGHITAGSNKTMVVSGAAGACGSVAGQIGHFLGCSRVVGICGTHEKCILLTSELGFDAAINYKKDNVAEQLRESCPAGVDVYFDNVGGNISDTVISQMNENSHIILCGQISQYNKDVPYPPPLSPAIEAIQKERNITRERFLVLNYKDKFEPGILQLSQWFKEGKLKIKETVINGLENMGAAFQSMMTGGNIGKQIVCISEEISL

On to PMM2 (UniProt O15305), for which the log2 fold change is -0.194.
As to POLR2D (UniProt O15514), the log2 fold change was 0.162.
In the case of PCF11 (UniProt O94913) it was -0.745 (active).
Consider PTDSS1 (UniProt P48651), for which the log2 fold change is 0.147.
The figure for PSMD11 (UniProt O00231) is 0.017; for PSMC1 (UniProt P62191) it is 0.006.
Consider PC (UniProt P11498), for which the log2 fold change was 0.002.
Take PKN1 isoform 2 (UniProt Q16512): the log2 fold change was 0.014.
For the target PPP2R5C isoform 4 (UniProt Q13362), the log2 fold change is -0.023.
The figure for PPP1R35 (UniProt Q8TAP8) is -0.04; for PCID2 (UniProt Q5JVF3) it is 0.014; for QRSL1 (UniProt Q9H0R6) it is -0.008.
Turning to PKM isoform 2 (UniProt P14618), the log2 fold change is 0.128.
In the case of PLEKHM2 (UniProt Q8IWE5) it was -0.051; in that of PRPF40A (UniProt O75400), 0.057.
POLB (UniProt P06746): the log2 fold change is -0.156.
In the case of POLR1A (UniProt O95602) it was -0.057; in that of PRKCE (UniProt Q02156), 0.016.
Consider PTGR2 (UniProt Q8N8N7), for which the log2 fold change is 0.043.
In the case of PRKCB isoform 2 (UniProt P05771), the log2 fold change is -0.012.
In the case of PSMD3 (UniProt O43242) it was 0.049.
The figure for PRKACB isoform 2 (UniProt P22694) is -0.019.
In the case of PPP2R5C isoform 5 (UniProt Q13362) it was -0.012.

The values above are taken from the supplement of paper PMC10849652.
